Source: PubChem BioAssay
Shown are actives, neighbours in structure and some others; about 12% of the full set was active somewhere.
JMJD2A Tudor inh – blocks the human JMJD2A Tudor domain; O75164; AlphaScreen JMJD2A-Tudor / H3K4me3 peptide binding; Potency, µM (highest dose often 114 µM), inactives show at the highest dose activity change, negative = inhibition, most hits filed as inhibitors; 390,000 compounds, 4.4% hits; AID 504339; note: potency is the fitted concentration of half-maximal effect; % is set by controls: 0 for no effect and ±100 for the full control effect; nearly all actives have a fitted effect of over 50% in size
PI5P4K alpha inh – blocks human PI5P4K alpha kinase activity | P48426 | PI5P4Kalpha enzyme, ADP-Glo luminescence, 60 min; stronger effect = lower value | max response, % | 330,000 compounds, 1.2% hits; active = max response of -50% or lower; inconclusive = between -30% and -50%; inactive = -30% or higher; note: value at the top dose of about 77 µM; % is set by controls: 0 for no effect and ±100 for the full control effect
Target sequence (P48426 whole entry, looked up): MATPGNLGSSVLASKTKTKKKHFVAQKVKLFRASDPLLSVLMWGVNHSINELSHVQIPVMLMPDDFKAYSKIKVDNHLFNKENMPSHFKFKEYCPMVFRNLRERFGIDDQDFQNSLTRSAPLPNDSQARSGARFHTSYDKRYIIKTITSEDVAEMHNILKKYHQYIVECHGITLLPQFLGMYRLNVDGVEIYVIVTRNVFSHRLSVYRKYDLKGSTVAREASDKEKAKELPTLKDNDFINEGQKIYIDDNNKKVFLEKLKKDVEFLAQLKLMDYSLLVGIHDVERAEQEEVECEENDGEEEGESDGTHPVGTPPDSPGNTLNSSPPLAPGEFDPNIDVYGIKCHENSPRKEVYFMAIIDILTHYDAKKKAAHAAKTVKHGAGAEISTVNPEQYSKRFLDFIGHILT
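Reactions run in 0.038 M HEPES pH 7.4, 0.28 mM EGTA, 0.1% CHAPS and 5% DMSO, with PI5P4Kalpha, substrate, compound and 5 microM ATP final, one hour at room temperature. Readout is ADP-Glo luminescence.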
PLK1 PBD block – blocks phosphopeptide binding to human PLK1 polo-box domain. 360,000 compounds, 2.8% hits. Potency, µM, without a hit: max response, negative = inhibition, most hits filed as inhibitors. Plk1 PBD binding of FITC phosphopeptide, fluorescence polarization. P53350. AID 720504; note: potency is the fitted concentration of half-maximal effect; series mostly up to about 57 µM; % is set by controls: 0 for no effect and ±100 for the full control effect; nearly all actives have a fitted effect of over 65% in size
G9a block – blocks human histone lysine methyltransferase G9a | Q96KQ7 | G9a H3K9 monomethylation, AlphaScreen, 2 h | Potency, µM (series often up to 102 µM), without a hit: at the highest dose activity, negative = inhibition, most hits filed as inhibitors | 350,000 compounds, 8.8% hits | AID 504332; note: potency is the fitted concentration of half-maximal effect; % is set by controls: 0 for no effect and ±100 for the full control effect; nearly all actives have a fitted effect of over 75% in size
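AlphaScreen detection with an anti-monomethyl H3K9 antibody quantified product after a 2 h room-temperature reaction containing 500 nM biotinylated H3K9 peptide, 20 µM SAM and 20 nM enzyme, which had been preincubated 15 min with compound.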
HP1b chromo inh – blocks HP1-beta chromodomain binding to methylated histone tails; AlphaScreen HP1-beta / biotin-H3K9me3 peptide binding; P83916; Potency, µM (highest dose often 114 µM), inactives show at the top dose activity change, negative = inhibition, hits mostly inhibitors; 390,000 compounds, 0.56% hits; AID 540317; note: potency is the fitted concentration of half-maximal effect; nearly all actives have a fitted effect of over 70% in size
Target sequence (P83916 whole entry, looked up): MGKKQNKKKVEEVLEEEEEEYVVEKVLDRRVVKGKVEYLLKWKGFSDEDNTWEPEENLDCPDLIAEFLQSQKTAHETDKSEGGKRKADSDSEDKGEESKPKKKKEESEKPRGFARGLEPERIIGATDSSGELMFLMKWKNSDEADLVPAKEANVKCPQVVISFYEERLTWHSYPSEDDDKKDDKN
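AlphaScreen: HP1-beta (50 nM) preformed 30 min with biotin-H3(1-18)K9me3 peptide (50 nM) in PBS pH 7.4, 0.01% Tween-20. Compound added for 30 min at RT, then streptavidin donor/nickel chelate acceptor beads (10 ug/mL) for 30 min.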
BAZ2B block – BAZ2B (human) inhibition; AlphaScreen BAZ2B-H3K14Ac peptide displacement; Potency, µM (top dose mostly 114 µM), for the others: at the highest dose activity change, negative = inhibition, actives largely listed as inhibitors; 360,000 compounds, 4.4% hits; AID 504333; note: potency is the fitted concentration of half-maximal effect; % is set by controls: 0 for no effect and ±100 for the full control effect; nearly all actives have a fitted effect of over 60% in size
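Compounds, titrated to a top concentration of 110 uM, were incubated 30 min at room temperature with preformed BAZ2B/acetyl-K14 H3 peptide complex (50 nM each). Proximity signal was measured by AlphaScreen after 20 min with beads.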
* hit, by the source's call; ? = inconclusive; · = not tested or not shown; ! = a repeat was not active; [ ] = dose if it differs, or a comment. Unless noted, calls come from the whole dose curve; as a rule, active = well fitted curve in the direction sought with a large enough effect; inconclusive = small, poorly fitted or top-dose-only effect, or another doubt; inactive = no such curve, though single readings can be large; an effect the other way counts as inactive or inconclusive.

SMILES	JMJD2A Tudor inh	PI5P4K alpha inh	PLK1 PBD block	G9a block	HP1b chromo inh	BAZ2B block
COc1ccc(CCNCc2ccccc2F)cc1	20µM*	-0.1	-12.8%	7.2%	-28.8%	44.7µM*
O=c1c2ccc(Cl)cc2[nH]c(=S)n1-c1cccnc1	17.8µM*	-4.7	1.5%	20µM*	21.5%	-21.2%
CCOC(=O)[C@]12Cc3cc(Cl)ccc3[C@H]1N(Cc1ccccc1)C(=O)c1cc(OC)ccc12	·	-2.2	10.6µM*	·	·	·
Cn1ncnc2c(=O)n(C)c(=O)nc1-2	-4.3%	0.2	?	12.6µM*	62.1%	7.7%
CCCCCCNC(=O)N[C@@H](Cc1ccc(O)cc1)C(=O)NCCC[C@H]1CN2C(=NC[C@H]2C)N1CC1CCC1	-17.4%	5.5	?	?	12.4%	0.6%
CCOC(=O)c1cn2nc(OP(=S)(OCC)OCC)cc2nc1C	79.3%	2.6	-19.0%	20µM*	121.8%	76.9%
C=C(C)[C@H]1C2C(=O)O[C@H]1[C@H]1OC(=O)[C@@]34O[C@@H]3C[C@]2(O)[C@@]14C	·	·	·	-3.5%[59 µM]	·	·
O=[N+]([O-])c1cc2c(cc1CNCCc1ccc3c(c1)OCO3)OCO2	1.12µM*	2.2	-3.3%	?	39.8µM*	25.1µM*
CC(C)=CCCC1(C)C=Cc2c(O)c3c(c(CC=C(C)C)c2O1)OC12C(CC4CC1C(C)(C)OC2(C/C=C(/C)C(=O)O)C4O)C3=O (stereo unspecified)	·	·	·	-6.8%[2.33 µM]	·	·
CC(C)C[C@H](NC(=O)[C@H](Cc1ccccc1)NC(=O)CNC(=O)[C@H](CS)N(C(=O)[C@@H](N)Cc1ccc(O)cc1)C(C)(C)C)C(=O)N([C@H](C(=O)O)[C@H](C)O)C(C)(C)C	·	·	·	8.3%[59 µM]	·	·
CCc1ccc(CNCCc2ccc(F)cc2)cc1	2.0%	-1.5	1.2%	-2.3%[59 µM]	27.2%	26.5%
c1cncc(CNC2=NCCCCC2)c1	-12.1%	·	-7.1%	?	4.1%	79.4µM*
O=[N+]([O-])c1ccc(C[n+]2c(-c3ccccc3)cc(-c3ccccc3)cc2-c2ccccc2)cc1	-28.6%	-0.2	-15.3%	-19.3%[2.33 µM]	48.3%	-4.2%
CN1C(=O)C(=Cc2ccc(N3CCCCCC3)o2)C(=O)N(C)C1=S	?	-23.4	61.6%	44.7µM*	-50.1%	?
Cc1cc(C)cc(Oc2nc3ccccn3c(=O)c2/C=C(\C#N)c2nc3ccccc3s2)c1	-11.7%	·	·	3.55µM*	49.7%	-17.9%
CCCn1c(=O)n(C)c(=O)c2c(SCC(=O)NC34CC5CC(CC(C5)C3)C4)nc(CC(C)C)nc21	-13.4%	0.0	29.9µM*	15.1%[59 µM]	1.1%	8.0%
O=c1c2cc(Br)ccc2[nH]c(=S)n1-c1ccccc1	-8.8%	-7.8	2.8%	13.7%	19.8%	-14.8%
CCN1C[C@@]2(COC)CC[C@H](O)[C@@]34[C@@H]2C[C@@H]([C@@H]13)[C@]1(O)C[C@@H](OC)C2C[C@H]4[C@H]1[C@H]2OC(C)=O	·	·	·	25.6%[21.5 µM]	·	·
CN1CCCC2(CCN(C(=O)c3ccco3)CC2)C1	·	·	·	-3.0%[12.7 µM]	·	·
CCOC(=O)[C@]12Cc3cc(C)ccc3[C@H]1N(C)C(=O)c1cc(OC)ccc12	·	-1.0	6.7µM*	·	·	·
CN1CC(C(=O)c2ccc(Cl)cc2)C(c2ccc(N(C)C)cc2)C1 (stereo unspecified)	50.1µM*	3.8	-2.8%	35.5µM*	-36.4%	35.5µM*
C[C@H]1[C@@H](O)[C@@H](C)/C=C\C=CCC\C=C/C=C\C=C/C=C[C@@H](O[C@H]2O[C@@H](C)[C@@H](O)[C@@H](N)[C@@H]2O)C[C@@H]2O[C@@](O)(C[C@@H](O)[C@H]2C(=O)O)C[C@@H](O)[C@@H](O)CC[C@@H](O)C[C@@H](O)C[C@@H](O)CC(=O)O[C@H]1C	·	·	·	23.7%[21.5 µM]	·	·
O=C(O)COc1ccc(/C=C2/SC(=S)N(Cc3ccccc3)C2=O)cc1	?	?	?	?	-8.1%	?
O=C(CS(=O)C(c1ccccc1)c1ccccc1)NO (stereo unspecified)	·	·	·	3.2%[12.7 µM]	·	·
CC(C)CC(=O)Nc1ccc(C(=O)Cn2c(=O)oc3ccccc32)cc1	-30.3%	-15.6	-14.5%	-4.4%	7.9%	?
SMILES	JMJD2A Tudor inh	PI5P4K alpha inh	PLK1 PBD block	G9a block	HP1b chromo inh	BAZ2B block
C[C@@H](C1CC[C@@]2(O)C3=CC(=O)[C@@H]4C[C@@H](O)[C@@H](O)C[C@]4(C)[C@H]3CC[C@]12C)[C@H](O)CCC(C)(C)O (stereo partly specified)	-5.5%	·	·	·	63.8%	·
CCCC(=O)c1c(O)[nH]c(=O)[nH]c1=O	17.8µM*	·	-8.9%	-34.0%[12.7 µM]	19.5%	?
CC12C=CC(=O)C=C1CCC1C2=CCC2(C)C1CC[C@@H]2C(=O)CN1CCN(c2cc(N3CCCC3)nc(N3CCCC3)n2)CC1 (stereo partly specified)	·	·	·	12.6µM*	·	·
CC(C)C(=O)Nc1ccc([N+](=O)[O-])c(C(F)(F)F)c1	-11.5%	8.5	-3.0%	2.51µM*!	33.7%	-10.5%
COc1ccccc1N1C(=O)NC(=O)C2(Cc3cc(C)ccc3N(C)C2)C1=O (stereo unspecified)	-30.1%	·	-18.0%	8.91µM*	29.9%	-4.6%
O=C1NC(=O)C(=CCc2ccccc2)C(=O)N1	-7.6%	?	0.0%	·	62.2%	·
CCOC(=O)c1sc(/N=C/c2c(O)n(-c3cccc(C)c3)c(=O)[nH]c2=O)c(C#N)c1C	50.1µM*	-21.0	18.9µM*	-20.1%[59 µM]	?	0.8%
COc1cc2[nH]c(=O)n(CCCCCC(=O)N3CCN(c4cccc(C(F)(F)F)c4)CC3)c(=O)c2cc1OC	?	·	·	-28.2%[59 µM]	-2.1%	-13.4%
CN(C)CCOc1ccc(/C(=C(/CCCl)c2ccccc2)c2ccccc2)cc1	25.1µM*	-1.2	4.2%	?	-18.2%	·
COc1cc(Cc2ccc(N)c(OC)c2)ccc1N	?	-0.2	-2.9%	70.8µM*	-21.2%	?
COc1ccccc1N=c1scc(-c2ccc(S(=O)(=O)N3CCCC3)cc2)n1C	?	·	·	10µM*	?	8.91µM*
O=[N+]([O-])c1ccccc1CNCCc1ccc(F)cc1	10µM*	·	-6.6%	7.94µM*	?	50.1µM*
Cc1ccc(C(=O)Oc2cc(N)n(S(=O)(=O)c3ccc(F)cc3)n2)cc1	10.5%	-4.0	-5.2%	12.9%	50.5%	3.8%
C[C@H]1CC[C@@H]2[C@@H](C)[C@H]3C(C[C@H]4C5CC[C@H]6C[C@@H](O)CC[C@]6(C)C5CC[C@]34C)N2C1 (stereo partly specified)	-6.2%	·	·	·	36.4%	·
Cc1ccccc1CN1C(=O)CN=C(c2ccccc2)c2cc(Cl)ccc21	-22.1%	·	·	-27.5%[59 µM]	23.7%	-3.9%
O=C1NC(=S)NC(=O)C1=Cc1ccc(OCc2ccccc2)cc1	79.4µM*	-81.5*	2.67µM*	·	-9.5%	·
Cc1ccccc1O	-10.2%	-11.5	-8.3%	·	24.2%	·
CN1C(=O)C(=Cc2cc([N+](=O)[O-])ccc2N2CCCCC2)C(=O)N(C)C1=O	-11.4%	0.4	-6.4%	3.0%[59 µM]	15.6%	?
CCC/C=C/C=C/C(=O)OC1/C(=C/C(=O)OC)CC2CC(C(C)O)OC(=O)CC(O)CC3CC(OC(C)=O)C(C)(C)C(O)(CC4C/C(=C/C(=O)OC)CC(/C=C\C(C)(C)C1(O)O2)O4)O3 (stereo unspecified)	·	·	·	-7.7%[12.7 µM]	·	·
C#CCOCCOCCOCCNc1nc(N2CCN(C(=O)CCCCCCCCCCNC(=O)[C@H]([C@@H](C)CC)n3cc(CCCCN=C(N)N)nn3)CC2)nc(N2CCN(C(=O)CCCCCCCCCCNC(=O)[C@H](CO)n3cc(CCCCCN)nn3)CC2)n1	56.2µM*	?	-10.5%	-8.4%[2.33 µM]	?	50.1µM*
COc1ccc(CC2(CCc3ccccn3)C(=O)NC(=O)N(c3ccccc3C)C2=O)cc1OC (stereo unspecified)	-10.5%	-0.7	-0.4%	4.2%[12.7 µM]	24.6%	-8.4%
